Results on one compound are retold here after the supplement of paper PMC11732987, “Enantioselective OTUD7B fragment discovery through chemoproteomics screening and high-throughput optimisation” (Communications Chemistry, 2025).

Holding throughout (test): log2 ratio of Biotin-Ahx-Ub-VS probe labelling (fragment/DMSO); higher = less target engagement (more negative = stronger competition), active = hit call of the paper (q ≤ 0.05, log2 ratio ≤ -1)
Common to all, as to conditions: compound concentration: 200 uM; treatment time: 3 h

One test concerns the target T1, OTUD6B (UniProt Q8N6M0).
T1 sequence (whole entry): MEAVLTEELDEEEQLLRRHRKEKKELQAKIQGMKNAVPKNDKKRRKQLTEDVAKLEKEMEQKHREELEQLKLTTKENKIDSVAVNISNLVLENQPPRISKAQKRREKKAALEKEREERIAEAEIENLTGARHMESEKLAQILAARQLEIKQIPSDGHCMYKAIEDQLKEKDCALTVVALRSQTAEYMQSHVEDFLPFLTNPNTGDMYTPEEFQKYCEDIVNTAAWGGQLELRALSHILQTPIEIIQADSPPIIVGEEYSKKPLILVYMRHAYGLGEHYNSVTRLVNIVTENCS
Put shortly: (§1)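 The table lists average log2 ratios of fragment over vehicle, from an unpaired t-test on global-median-normalised Spectronaut label-free quantities. Proteins with ≥2 unique peptides were used. Samples were HEK293T lysate (495 µg) treated in triplicate with fragment at 200 µM or vehicle for 3 h, then with Biotin-Ahx-Ub-VS (0.5 µM final) for 1 h, with labelled DUBs NeutrAvidin-enriched and run by diaPASEF LC-MS/MS.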

The next test addresses T2, OTUD7B (UniProt Q6GQQ9).
T2 sequence (whole entry): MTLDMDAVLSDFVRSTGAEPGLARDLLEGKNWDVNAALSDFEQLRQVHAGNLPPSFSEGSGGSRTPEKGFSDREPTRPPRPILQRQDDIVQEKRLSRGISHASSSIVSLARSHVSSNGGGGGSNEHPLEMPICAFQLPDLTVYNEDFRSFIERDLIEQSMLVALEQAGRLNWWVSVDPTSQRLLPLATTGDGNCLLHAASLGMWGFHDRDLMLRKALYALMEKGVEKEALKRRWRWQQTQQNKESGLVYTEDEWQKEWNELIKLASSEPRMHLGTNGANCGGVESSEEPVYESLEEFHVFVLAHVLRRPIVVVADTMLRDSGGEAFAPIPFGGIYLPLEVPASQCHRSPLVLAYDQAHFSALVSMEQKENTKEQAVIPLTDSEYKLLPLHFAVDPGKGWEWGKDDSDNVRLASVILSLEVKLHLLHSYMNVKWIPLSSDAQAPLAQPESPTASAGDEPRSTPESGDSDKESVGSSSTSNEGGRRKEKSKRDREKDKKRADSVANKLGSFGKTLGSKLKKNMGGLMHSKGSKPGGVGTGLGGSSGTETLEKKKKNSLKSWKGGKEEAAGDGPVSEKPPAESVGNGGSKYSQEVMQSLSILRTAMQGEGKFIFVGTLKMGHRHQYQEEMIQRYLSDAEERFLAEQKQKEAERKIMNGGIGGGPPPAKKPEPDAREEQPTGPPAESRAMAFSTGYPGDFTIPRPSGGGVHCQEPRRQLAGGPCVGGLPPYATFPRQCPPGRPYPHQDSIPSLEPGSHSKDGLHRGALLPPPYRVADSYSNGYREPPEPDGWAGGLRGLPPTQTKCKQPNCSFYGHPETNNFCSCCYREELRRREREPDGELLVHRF
The gist of the method: as §1

For a further test, the target named is PRPF8 (UniProt Q6P2Q9). Put shortly:
as §1

A further test deals with T3, PSMD7 (UniProt P51665).
T3 sequence (whole entry): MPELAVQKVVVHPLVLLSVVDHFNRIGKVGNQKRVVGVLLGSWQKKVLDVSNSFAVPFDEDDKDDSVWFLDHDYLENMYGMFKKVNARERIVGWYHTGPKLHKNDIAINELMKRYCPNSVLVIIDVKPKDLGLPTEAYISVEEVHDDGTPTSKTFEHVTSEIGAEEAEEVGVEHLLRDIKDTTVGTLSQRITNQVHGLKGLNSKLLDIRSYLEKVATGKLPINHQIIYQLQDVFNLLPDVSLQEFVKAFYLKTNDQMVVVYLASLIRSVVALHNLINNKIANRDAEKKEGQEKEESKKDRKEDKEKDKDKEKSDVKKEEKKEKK
The gist of the method: as §1

For a further test, the target named is UCHL1 (UniProt P09936). The gist of the method:
as §1

The target of the next test is T4, UCHL3 (UniProt P15374).
T4 sequence (whole entry): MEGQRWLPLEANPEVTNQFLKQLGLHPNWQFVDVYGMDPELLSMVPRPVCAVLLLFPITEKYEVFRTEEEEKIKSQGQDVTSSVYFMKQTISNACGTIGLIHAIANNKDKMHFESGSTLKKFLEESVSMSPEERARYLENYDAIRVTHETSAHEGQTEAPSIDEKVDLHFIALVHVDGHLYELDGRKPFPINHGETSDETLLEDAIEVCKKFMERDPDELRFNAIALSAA
The gist of the method:
as §1

For another test, the target named is T5, UCHL5 (UniProt Q9Y5K5).
T5 sequence (whole entry): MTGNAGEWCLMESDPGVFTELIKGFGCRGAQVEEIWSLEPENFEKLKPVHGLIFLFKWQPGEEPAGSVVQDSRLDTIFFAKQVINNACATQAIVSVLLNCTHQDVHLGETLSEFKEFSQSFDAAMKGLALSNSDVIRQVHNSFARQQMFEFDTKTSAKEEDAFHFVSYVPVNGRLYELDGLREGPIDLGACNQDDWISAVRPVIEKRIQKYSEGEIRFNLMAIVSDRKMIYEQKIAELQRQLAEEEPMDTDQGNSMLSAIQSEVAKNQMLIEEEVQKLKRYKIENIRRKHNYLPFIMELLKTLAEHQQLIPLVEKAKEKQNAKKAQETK
Put shortly: as §1

The target in the next test is USP10 (UniProt Q14694). The gist of the method:
as §1

The target of a further test is T6, USP15 (UniProt Q9Y4E8).
T6 sequence (whole entry): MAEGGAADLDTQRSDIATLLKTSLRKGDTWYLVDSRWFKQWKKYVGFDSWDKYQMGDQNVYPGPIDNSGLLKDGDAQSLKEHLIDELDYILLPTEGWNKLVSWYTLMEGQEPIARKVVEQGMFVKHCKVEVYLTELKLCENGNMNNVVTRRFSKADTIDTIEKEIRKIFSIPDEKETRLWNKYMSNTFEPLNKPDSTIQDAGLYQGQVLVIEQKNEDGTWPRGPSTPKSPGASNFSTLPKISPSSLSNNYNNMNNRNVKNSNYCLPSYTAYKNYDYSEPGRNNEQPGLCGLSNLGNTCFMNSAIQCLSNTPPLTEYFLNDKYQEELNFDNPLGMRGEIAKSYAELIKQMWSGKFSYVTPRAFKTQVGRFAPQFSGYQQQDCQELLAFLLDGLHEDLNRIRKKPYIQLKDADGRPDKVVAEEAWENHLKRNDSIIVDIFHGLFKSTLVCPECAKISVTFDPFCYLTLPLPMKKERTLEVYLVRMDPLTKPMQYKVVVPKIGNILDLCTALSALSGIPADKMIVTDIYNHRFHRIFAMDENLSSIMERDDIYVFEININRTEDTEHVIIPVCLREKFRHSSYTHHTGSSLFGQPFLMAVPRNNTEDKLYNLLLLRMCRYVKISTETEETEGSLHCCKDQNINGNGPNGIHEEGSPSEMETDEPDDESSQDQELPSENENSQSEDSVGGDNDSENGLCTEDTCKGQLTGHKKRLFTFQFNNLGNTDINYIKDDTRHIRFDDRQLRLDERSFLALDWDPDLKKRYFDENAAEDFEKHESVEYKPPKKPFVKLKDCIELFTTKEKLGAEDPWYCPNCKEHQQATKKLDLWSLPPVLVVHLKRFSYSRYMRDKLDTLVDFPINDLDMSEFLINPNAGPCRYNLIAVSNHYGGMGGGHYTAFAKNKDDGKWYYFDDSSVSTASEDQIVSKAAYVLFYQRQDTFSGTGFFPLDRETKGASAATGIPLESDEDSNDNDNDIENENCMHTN
The gist of the method:
as §1

A further test concerns the target USP16 (UniProt Q9Y5T5). The gist of the method:
as §1

A number with no mark means an inactive call.

USP10, sequence (Q14694 whole entry): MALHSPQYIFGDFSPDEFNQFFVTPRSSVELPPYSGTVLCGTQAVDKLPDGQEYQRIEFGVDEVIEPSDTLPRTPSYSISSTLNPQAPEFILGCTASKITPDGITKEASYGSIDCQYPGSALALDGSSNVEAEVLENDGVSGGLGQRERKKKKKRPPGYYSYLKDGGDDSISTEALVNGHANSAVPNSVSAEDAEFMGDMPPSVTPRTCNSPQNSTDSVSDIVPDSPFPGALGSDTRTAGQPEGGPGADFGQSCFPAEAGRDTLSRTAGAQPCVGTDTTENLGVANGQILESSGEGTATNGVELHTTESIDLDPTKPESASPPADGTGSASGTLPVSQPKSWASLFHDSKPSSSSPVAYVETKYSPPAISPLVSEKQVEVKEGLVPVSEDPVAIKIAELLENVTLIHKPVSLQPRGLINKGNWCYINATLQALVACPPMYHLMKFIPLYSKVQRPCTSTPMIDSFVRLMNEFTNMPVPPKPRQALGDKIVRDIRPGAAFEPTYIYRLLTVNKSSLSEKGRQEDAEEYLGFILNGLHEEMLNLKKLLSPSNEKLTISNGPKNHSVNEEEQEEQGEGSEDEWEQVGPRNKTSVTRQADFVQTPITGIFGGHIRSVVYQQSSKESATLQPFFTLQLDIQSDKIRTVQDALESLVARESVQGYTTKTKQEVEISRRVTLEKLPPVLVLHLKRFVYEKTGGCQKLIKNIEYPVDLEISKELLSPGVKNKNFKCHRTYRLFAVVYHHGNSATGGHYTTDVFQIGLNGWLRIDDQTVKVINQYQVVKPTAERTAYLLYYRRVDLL
USP16, sequence (Q9Y5T5 whole entry, looked up): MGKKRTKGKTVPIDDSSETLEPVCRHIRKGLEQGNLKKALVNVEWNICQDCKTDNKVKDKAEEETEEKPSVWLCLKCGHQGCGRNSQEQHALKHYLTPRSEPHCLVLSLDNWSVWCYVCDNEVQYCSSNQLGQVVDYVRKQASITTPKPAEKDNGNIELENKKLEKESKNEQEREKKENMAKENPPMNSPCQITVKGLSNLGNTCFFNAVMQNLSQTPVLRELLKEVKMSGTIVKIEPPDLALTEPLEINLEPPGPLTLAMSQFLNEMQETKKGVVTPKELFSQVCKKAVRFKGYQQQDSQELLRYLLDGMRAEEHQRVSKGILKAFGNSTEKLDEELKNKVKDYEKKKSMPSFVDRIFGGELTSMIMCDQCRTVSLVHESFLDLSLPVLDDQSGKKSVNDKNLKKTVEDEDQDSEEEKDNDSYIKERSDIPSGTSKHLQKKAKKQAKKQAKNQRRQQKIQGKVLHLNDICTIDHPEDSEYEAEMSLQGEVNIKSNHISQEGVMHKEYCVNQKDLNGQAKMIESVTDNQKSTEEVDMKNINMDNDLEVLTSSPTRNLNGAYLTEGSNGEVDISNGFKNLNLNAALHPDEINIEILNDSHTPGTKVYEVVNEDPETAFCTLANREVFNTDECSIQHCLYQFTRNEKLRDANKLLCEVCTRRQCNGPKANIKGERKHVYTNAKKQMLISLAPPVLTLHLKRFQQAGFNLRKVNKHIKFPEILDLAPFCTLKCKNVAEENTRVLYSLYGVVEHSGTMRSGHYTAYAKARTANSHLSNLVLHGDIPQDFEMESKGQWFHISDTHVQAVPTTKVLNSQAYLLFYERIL
UCHL1, sequence (P09936 whole entry, looked up): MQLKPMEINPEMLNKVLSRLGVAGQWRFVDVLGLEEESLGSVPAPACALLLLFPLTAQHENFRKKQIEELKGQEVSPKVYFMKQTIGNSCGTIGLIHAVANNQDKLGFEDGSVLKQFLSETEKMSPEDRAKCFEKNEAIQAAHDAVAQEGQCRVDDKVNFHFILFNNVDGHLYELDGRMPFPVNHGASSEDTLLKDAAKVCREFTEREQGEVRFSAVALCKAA

For the compound `CC(NC(=O)CCl)c1cccc2ccccc12` (stereo not given), the “log2 ratio of Biotin-Ahx-Ub-VS probe labelling” value was -0.00256 with OTUD6B; -1.46 (active) with OTUD7B; -0.109 with PRPF8; 0.0463 in the test with PSMD7; -1.35 (active) with UCHL1; -1.96 (active) with UCHL3. In addition, the “log2 ratio of Biotin-Ahx-Ub-VS probe labelling” value is -0.585 in the test with UCHL5, -0.00367 with USP10, -0.21 in the test with USP15 and 0.303 with USP16.
